Compounds with a hit are over-represented: about 8.5% of the library has one in this group of screens.
FBPA coupling cs: qHTS Assay for Inhibitors of Fructose-1,6-bisphosphate Aldolase from Giardia Lamblia: Coupling assay counterscreen | AID 2472, 2010 | actives 0.67% (n = 290,000) | coupling enzyme system counterscreen, AmpLite Red fluorescence | activity change, negative = inhibition, % at 58.2 µM, hits read low; in the data active means activity change below about -30%
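Coupling enzymes only (glyceraldehyde-3-phosphate) + compound, at 57.5 uM final, 10 min RT; add substrate/coupling/AmpLite Red mix, 20 min RT; fluorescence ex 525/em 598 nm. Actives flag coupling-system interference.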
KDM4E inh: qHTS Assay for Inhibitors of Human Jumonji Domain Containing 2E (JMJD2E) | Lysine-specific demethylase 4E (Homo sapiens), B2RXH2 | JMJD2E catalytic domain, FDH-coupled NADH fluorescence (FDH is formaldehyde dehydrogenase) | Potency, µM (top dose mostly 57.1 µM), for the others: at the top dose activity change, negative = inhibition, most hits filed as inhibitors | actives 1.6% (n = 230,000) | AID 2147, 2009;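 further: potency means the concentration at half of the fitted maximal effect; 0% = wells with enzyme and -100% = buffer wells without enzyme; nearly all actives have a fitted effect of over 50% in size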
Target sequence (B2RXH2 1-337 limits assumed): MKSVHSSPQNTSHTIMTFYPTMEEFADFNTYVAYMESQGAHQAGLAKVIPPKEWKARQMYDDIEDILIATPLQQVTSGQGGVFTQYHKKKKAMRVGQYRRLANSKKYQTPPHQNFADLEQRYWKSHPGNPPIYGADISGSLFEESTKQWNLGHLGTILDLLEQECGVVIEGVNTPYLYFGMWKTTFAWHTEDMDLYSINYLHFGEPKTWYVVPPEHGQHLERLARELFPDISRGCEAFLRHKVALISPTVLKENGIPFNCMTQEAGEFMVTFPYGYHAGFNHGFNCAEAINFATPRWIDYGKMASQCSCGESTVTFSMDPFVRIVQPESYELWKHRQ
RGS12 GoLoco inh: qHTS Assay for Inhibitors of RGS12 GoLoco Motif Activity (Red Fluorophore); Guanine nucleotide-binding protein G(i) subunit alpha-1 (Homo sapiens), P63096; Gai1:RGS12 GoLoco peptide FP, rhodamine, 10 min; Potency, µM (doses to about 61.6 µM), without a hit: at the top dose activity, negative = inhibition, hits mostly inhibitors; actives 0.44% (n = 230,000); AID 880, 2007; active means well fitted inhibition curve with a large enough effect, not every such curve was filed as active; inactive means no such curve, though single readings can be large or run the other way; further: potency means the concentration at half of the fitted maximal effect; nearly all actives have a fitted effect of over 30% in size
NPSR antag: qHTS Assay for Antagonists of the Neuropeptide S Receptor: cAMP Signal Transduction; Potency, µM (titrated, usually from 38.3 µM), without a hit: top-dose activity change, negative = inhibition, usual class: inhibitors; AID 1461, 2008; actives 1% (n = 220,000); Q6W5P4; CHO-NPSR cells, cAMP TR-FRET, antagonist mode; active means well fitted curve in the direction sought with a large enough effect; inconclusive means small, poorly fitted or top-dose-only effect, or another doubt; inactive means no such curve, though single readings can be large; an effect the other way counts as inactive or inconclusive; further: potency means the concentration at half of the fitted maximal effect; nearly all actives have a fitted effect of over 50% in size
Target sequence (Q6W5P4 whole entry, looked up): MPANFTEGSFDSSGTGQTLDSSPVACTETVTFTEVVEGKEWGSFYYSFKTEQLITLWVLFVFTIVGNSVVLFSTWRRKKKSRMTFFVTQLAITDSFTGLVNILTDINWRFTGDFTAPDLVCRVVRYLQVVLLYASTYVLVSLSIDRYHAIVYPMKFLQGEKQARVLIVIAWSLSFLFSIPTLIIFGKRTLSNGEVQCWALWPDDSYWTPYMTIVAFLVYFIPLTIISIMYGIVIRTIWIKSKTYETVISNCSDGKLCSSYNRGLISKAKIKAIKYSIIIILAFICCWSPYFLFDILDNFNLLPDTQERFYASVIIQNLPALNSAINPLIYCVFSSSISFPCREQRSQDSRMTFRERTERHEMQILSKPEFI
Sfp PPTase inh: qHTS Assay for Inhibitors of Bacillus subtilis Sfp phosphopantetheinyl transferase (PPTase) | 4'-phosphopantetheinyl transferase ffp (Bacillus subtilis), Q9F4F7 | Biochemical Sfp PPTase activity, qHTS | Potency, µM, without a hit: largest response in the series, negative = inhibition, most hits filed as inhibitors | actives 3.5% (n = 310,000) | AID 1490, 2009; active means well fitted curve in the direction sought with a large enough effect; inconclusive means small, poorly fitted or top-dose-only effect, or another doubt; inactive means no such curve, though single readings can be large; an effect the other way counts as inactive or inconclusive;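 further: the enzyme is Sfp with the accession as filed and its product quenches rhodamine fluorescence; potency means the concentration at half of the fitted maximal effect; 0% = enzyme reaction without inhibitor and -100% = no enzyme wells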
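Fluorescence-quenching assay with 15 nM Sfp, 5 uM rhodamine-CoA and 12.5 uM BHQ-2-labelled ybbR peptide in pH 7.6 Hepes/MgCl2 buffer. Enzyme was pre-incubated with compound for 15 min at room temperature. Rate was taken from the 30-min fluorescence change (525/598 nm).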
ALDH1A1 inh: qHTS Assay for Inhibitors of Aldehyde Dehydrogenase 1 (ALDH1A1); Purified ALDH1A1, NADH fluorescence, propionaldehyde substrate; Potency, µM (top dose mostly 75.3 µM), inactives show at the highest dose activity, negative = inhibition, most hits filed as inhibitors; Aldehyde dehydrogenase 1A1 (Homo sapiens), P00352; actives 7.3% (n = 220,000);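 further: potency means the concentration at half of the fitted maximal effect; plate controls were no enzyme wells and a reference inhibitor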
* = called active by the depositor; ? = inconclusive; · = no result shown; [ ] = another dose, or the depositor's remark. Unless noted, the call rests on the fitted dose curve; in most records, active means well fitted inhibition curve with a large enough effect (not every such curve was filed as active); inconclusive means small, poorly fitted or top-dose-only effect, or another doubt; inactive means no such curve, though single readings can be large or run the other way. Unless noted, on the % scale 0 is the no-effect control and ±100 the full control effect.

SMILES	FBPA coupling cs	KDM4E inh	RGS12 GoLoco inh	NPSR antag	Sfp PPTase inh	ALDH1A1 inh
N#C/C(=N\Nc1ccccc1F)c1nc(-c2ccccc2)cs1	0.5	3.8%	5.0%	7.7%	14.9%	-0.9%
CCN(CCCNC(=O)c1c(C)cc(=O)oc1C)c1cccc(C)c1	-0.5	-2.4%	-2.4%	-27.8%[46.1 µM]	-22.1%	10µM*
COc1ccccc1OC(=O)CCc1nc2ccccc2s1	-1.6	-19.6%	28.8%	3.2%	14.1µM*	?
Cn1c(=O)c2c(n3cnnc13)-c1ccccc1CC21CCCC1	-6.7	-0.3%	13.6%	-25.4%[46.1 µM]	15.3%	11.2µM*
CC(C)c1nc2sc3c(=O)n(N)cnc3c2c2c1COC(C)(C)C2	0.6	8.1%	0.8%	12.4%	1.5%	?
S=c1[nH]nc(COc2ccccc2)n1C1CCCCC1	3.3	-20.5%	3.3%	-3.8%[46.1 µM]	4.0%	?
Nc1ccccc1SCc1csc(-c2ccc(Cl)cc2)n1	-4.1	-10.0%	2.4%[14.2 µM]	19.6%	14.1µM*	10.3%[13.5 µM]
O=C(CSc1n[nH]c(-c2ccccc2)n1)N1CCOCC1	-1.2	·	·	·	2.5%	·
NCC(=O)Nc1ccccc1	·	·	3.1%[14.2 µM]	·	·	3.2%[13.5 µM]
Cc1ccc(OCC(=O)N2CCc3ccccc3C2)c([N+](=O)[O-])n1	-1.1	-7.7%	3.8%	3.8%	12.4%	10.2%
COc1ccc(CNC(=O)Cc2cccs2)cc1OC	-2.9	·	·	·	1.6%	·
Cc1sc(NC(=O)c2cc(-c3ccc(Cl)cc3)nc3ccccc23)c(C(N)=O)c1C	2.3	-6.7%	11.5%	-7.1%[46.1 µM]	?	25.1µM*
CCCCc1ncc(CN2CCC(CC3CCCCO3)(C(=O)OCC)CC2)[nH]1 (stereo not drawn)	6.8	-2.2%	42.2%	1.1%	14.2%	-2.1%
CCCC(=O)OCCNc1cc(Sc2nc3ccccc3[nH]2)c2nonc2c1[N+](=O)[O-]	-13.2	?	-11.4%	?	10µM*	7.08µM*
COC(=O)C1=C[C@@H](C(=O)OC)C2C3=C(C(=O)[C@@]2(C)NC(=O)c2ccccc2)[C@H](c2ccccc2)n2c(=O)n(-c4ccccc4)c(=O)n2[C@@H]3C1 (stereo partly drawn)	0.0	·	·	·	7.9%	·
O=C(Nc1ccc2nc(-c3ccco3)c(-c3ccco3)nc2c1)N1CCCCCC1	-36.8*	?	28.3%	10µM*	14.1µM*	?
COc1ccccc1C(=O)O/N=C(/C)c1ccc(N2C(=O)C3CCCCC3C2=O)cc1 (stereo not drawn)	1.7	-4.3%	2.7%	-18.1%[46.1 µM]	-7.1%	12.6µM*
O=C(COc1ccc(Cl)cc1)N1CCN(C(=O)c2cccc(F)c2)CC1	-0.9	-1.3%	13.2%	11.1%[46.1 µM]	11.4%	14.1µM*
O=C(COC(=O)c1cc(-c2ccco2)nc2ccccc12)NCc1ccccc1	1.6	?	5.5%	-10.4%[46.1 µM]	39.8µM*	?
O=C(CN1CCCCC1)N1CCc2ccccc21	0.4	·	·	·	15.9%	·
N#Cc1c(N2CCOCC2)nc(-c2ccco2)c2c1CCCC2	11.3	?	-1.5%	-9.8%[46.1 µM]	44.7µM*	?
O=C(C[n+]1cc(-c2ccc(Cl)cc2)n2c1CCC2)Nc1nc(-c2ccc(F)cc2)cs1	-0.7	0.6%	11.5%	-47.0%	44.7µM*	·
COc1ccc(-c2cc(-c3cccs3)c(C#N)c(SCC(=O)NCc3ccccc3)n2)cc1	1.9	?	9.9%	?	-3.4%	?
CC(=O)c1c(C)n(-c2ccccc2Br)c2ccc(O)cc12	0.3	·	·	·	-8.5%	·
CCCC(NC(=O)Cc1c(C)c2c(cc(C)c3c(C)coc32)oc1=O)C(=O)O (stereo not drawn)	2.6	·	·	·	5.6%	·
SMILES	FBPA coupling cs	KDM4E inh	RGS12 GoLoco inh	NPSR antag	Sfp PPTase inh	ALDH1A1 inh
Cc1nc(NCc2ccco2)c(C#N)c2c1COC(C)(C)C2	2.5	?	8.9%	-29.6%[46.1 µM]	20.4%	-4.6%
CCCc1nnc(NC(=O)Cn2c(=O)oc3ccccc32)s1	-5.7	-3.4%	-3.0%	2.2%[46.1 µM]	?	10µM*
CCOc1ccccc1C(=O)NC1CCN(Cc2nnnn2C2CCCC2)CC1	5.7	-0.4%	2.3%	-4.8%[46.1 µM]	9.9%	28.2µM*
CCOC(=O)C1CCN(CC(=O)N(CC(C)C)c2c(N)n(CC(C)C)c(=O)[nH]c2=O)CC1	-2.3	?	18.1%	30.3%	7.0%	?
COc1cccc(CNC(=O)c2ccc(S(=O)(=O)N3CCCC3)cc2)c1	1.9	-0.4%	-8.1%	-5.0%[46.1 µM]	2.7%	12.6µM*
COc1ccc(NCc2ccccc2[N+](=O)[O-])cc1OC	-40.2*	?	-1.0%	1.6%	-5.1%	?
O=C1c2ccccc2C(=O)N1Nc1ccccc1	-2.5	-1.5%	-4.1%	-10.6%[46.1 µM]	2.2%	-4.8%
COc1ccc(C(N)=S)c(OC)c1	1.2	-0.7%	18.4%	20.1%	44.7µM*	12.6µM*
O=C(c1cccc(Cl)c1)N1CCN(c2ncccn2)CC1	4.9	·	·	·	12.5%	·
CCN(CC)c1ccc(/C=N/NC(=S)NC)c(O)c1	0.9	?	34.2%	-18.5%	-8.2%	?
COc1ccc(-n2nnnc2SCC(=O)c2ccc3c(c2)OCCO3)c(OC)c1	-0.1	-2.6%	0.6%	-13.9%[46.1 µM]	-6.9%	?
CC(c1cccs1)N(Cc1ccco1)C(=S)Nc1ccccc1Cl (stereo not drawn)	1.9	-9.4%	6.7%	13.3%	-4.3%	10.4%
CCCN1c2cccc3cccc(c23)S1(=O)=O	-1.4	?	0.5%	-8.2%[46.1 µM]	-3.4%	?
COc1ccc(NC(=O)/C(Cl)=C(/Cl)S(=O)Cc2ccc(Cl)cc2)cn1 (stereo not drawn)	-0.5	1.5%	2.5%	7.94µM*	11.2µM*	0.355µM*
CCCC1CC(C)(C(=O)CSc2n[nH]c(-c3ccccc3)n2)OC1=O (stereo not drawn)	1.4	-13.1%	-2.1%	-1.4%[46.1 µM]	79.4µM*	10µM*
Cc1ccc(C(=O)CN2/C(=C(\O)c3ccccc3)C(=O)c3ccccc3S2(=O)=O)c(C)c1	-2.1	1.9%	1.7%	-30.6%[46.1 µM]	36.4%	2.82µM*
